# Results taken from the supplement of paper PMC7366291.
# Where a name gives a salt, the structure may show the parent alone. ± gives the standard deviation of the averaged measurements.
# Test system: Danio rerio Tg(wt1b:EGFP) embryo, pronephros
# Experiment: glomerular width (mean of left and right), fold change vs DMSO control; higher = wider glomerulus
# Settings: 25 µM; exposure: 24-48 hpf
# Summary of the method: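 Features are reported as fold changes against the mean of same-day DMSO-treated embryos. Before that, values more than 2 SD away from the feature mean were excluded. The embryos, dechorionated Tg(wt1b:EGFP) zebrafish, had been exposed from 24 to 48 hpf at 28.5°C to 25 μM compound in 0.5% DMSO in HEPES-buffered E3 with 0.003% PTU, and distances and angles came from 16 manually set points on maximum projections of dorsal pronephros images in Fiji.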
row,SMILES,glomerular width
1,Cc1cnc(C(=O)O)c[n+]1[O-] [Acipimox],1.015 ± 0.0095
2,CC(=O)OCC(=O)[C@@]1(O)CC[C@H]2[C@@H]3CCC4=CC(=O)C=C[C@]4(C)[C@@]3(F)[C@@H](O)C[C@@]21C [Isoflupredone acetate],1.21 ± 0.017
3,Cc1oncc1C(=O)Nc1ccc(C(F)(F)F)cc1 [Leflunomide],1.19 ± 0.15
4,CCOC(=O)[C@H](CCc1ccccc1)N[C@H]1CCc2ccccc2N(CC(=O)O)C1=O [Benazepril hydrochloride],1.05 ± 0.023
5,Nc1nc(NC2CC2)c2ncn([C@H]3C=C[C@@H](CO)C3)c2n1 [Abacavir Sulfate],1.05 ± 0.052
6,CC(=O)c1ccc2c(c1)N(CCCN(C)C)c1ccccc1S2 [Acetopromazine maleate salt],0.924 ± 0.071
7,Cc1c(-c2ccccc2)oc2c(C(=O)OCCN3CCCCC3)cccc2c1=O [Flavoxate hydrochloride],1.08 ± 0.037
8,CCN(CC)CCCC(C)Nc1c2ccc(Cl)cc2nc2ccc(OC)cc12 (stereo not given) [Quinacrine dihydrochloride hydrate],1.01 ± 0.016
9,Cn1c([N+](=O)[O-])cnc1COC(N)=O [Ronidazole],0.99 ± 0.011
10,CC(C)(C)NCC(O)COc1cccc2c1CC(O)C(O)C2 (stereo not given) [Nadolol],1.03 ± 0.12
11,CCn1cc(C(=O)O)c(=O)c2cc(F)c(N3CCN(C)CC3)cc21 [Pefloxacine],1.01 ± 0.021
12,CC(C)(C)NC[C@H](O)c1ccc(O)c(CO)c1 [Levalbuterol hydrochloride],1.07 ± 0.031
13,c1ccc2[nH]c(-c3cscn3)nc2c1 [Tiabendazole],1.01 ± 0.12
14,Nc1ccc(S(=O)(=O)Nc2nccs2)cc1 [Sulfathiazole],0.936 ± 0.027
15,N#Cc1ccc(C(c2ccc(C#N)cc2)n2cncn2)cc1 [Letrozole],1.023 ± 0.0059
16,CC(C)NNC(=O)c1ccncc1 [Iproniazide phosphate],1.03 ± 0.024
17,O=C(O)c1cc(/N=N/c2ccc(S(=O)(=O)Nc3ccccn3)cc2)ccc1O [Sulfasalazine],1.02 ± 0.016
18,CN(C)[C@@H]1C(O)=C(C(N)=O)C(=O)[C@@]2(O)C(O)=C3C(=O)c4c(O)ccc(Cl)c4[C@@](C)(O)[C@H]3C[C@@H]12 [Chlortetracycline hydrochloride],1.04 ± 0.012

row,SMILES,glomerular width
1,CCOCCn1c(N2CCCN(C)CC2)nc2ccccc21 [Emedastine],0.979 ± 0.051
2,C[N+](C)(C)CCOC(N)=O [Carbachol],1 ± 0.013
3,CCC(=O)O[C@]1(C(=O)SCF)[C@H](C)C[C@H]2[C@@H]3C[C@H](F)C4=CC(=O)C=C[C@]4(C)[C@@]3(F)[C@@H](O)C[C@@]21C [Fluticasone propionate],1.27 ± 0.021
4,O=c1[nH]c(=O)n([C@H]2C[C@H](O)[C@@H](CO)O2)cc1F [Floxuridine],0.972 ± 0.015
5,CCCc1nc2c(C)cc(-c3nc4ccccc4n3C)cc2n1Cc1ccc(-c2ccccc2C(=O)O)cc1 [Telmisartan],0.988 ± 0.024
6,Cn1c(=O)c2nc[nH]c2n(C)c1=O [Theophylline monohydrate],0.999 ± 0.047
7,CNCCC(Oc1ccc(C(F)(F)F)cc1)c1ccccc1 (stereo not given) [Fluoxetine hydrochloride],0.903 ± 0.041
8,CCCNC(=O)NS(=O)(=O)c1ccc(Cl)cc1 [Chlorpropamide],1.06 ± 0.087
9,NCC[C@H](O)C(=O)N[C@@H]1C[C@H](N)[C@@H](O[C@H]2O[C@H](CN)[C@@H](O)[C@H](O)[C@H]2O)[C@H](O)[C@H]1O[C@H]1O[C@H](CO)[C@@H](O)[C@H](N)[C@H]1O [Amikacin hydrate],1.02 ± 0.028
10,CCCCc1nc(Cl)c(CO)n1Cc1ccc(-c2ccccc2-c2nnn[nH]2)cc1 [Losartan],0.9444 ± 0.0062
11,CCCNC(C)C(=O)Nc1ccccc1C (stereo not given) [Prilocaine hydrochloride],0.947 ± 0.032
12,OCCN1CCN(CC/C=C2/c3ccccc3Sc3ccc(Cl)cc32)CC1 [Zuclopenthixol dihydrochloride],0.97247 ± 0.0005
13,CC(=O)SCC(Cc1ccccc1)C(=O)NCC(=O)OCc1ccccc1 (stereo not given) [Racecadotril],0.819 ± 0.085
14,CC1=C(C(=O)O)N2C(=O)[C@@H](NC(=O)[C@H](N)c3ccc(O)cc3)[C@H]2SC1 [Cefadroxil],1.08 ± 0.042
15,NS(=O)(=O)c1cc(Cl)c(Cl)c(S(N)(=O)=O)c1 [Dichlorphenamide],1.15 ± 0.06
16,CCS(=O)(=O)CCn1c([N+](=O)[O-])cnc1C [Tinidazole],1.04 ± 0.036
17,O=c1[nH]cc(F)c(=O)[nH]1 [5-fluorouracil],1.02 ± 0.042
